# Compound activity (PubChem)
# Most compounds without a hit are left out; they make up all but 0.83% or so of the library.
# USP7 block = inhibitors of human USP7 deubiquitinase; 47,000 compounds, 0.3% hits; inhibition, % at 20 µM; purified USP7, Ub-rhodamine cleavage fluorescence
# OTUD3 block = inhibitors of human OTUD3 deubiquitinase; Q5T2D3; purified OTUD3, Ub-rhodamine fluorescence, 2 h; inhibition, % at 25 µM; 47,000 compounds, 0.7% hits; AID 1645858
# Target sequence (Q5T2D3 whole entry, looked up): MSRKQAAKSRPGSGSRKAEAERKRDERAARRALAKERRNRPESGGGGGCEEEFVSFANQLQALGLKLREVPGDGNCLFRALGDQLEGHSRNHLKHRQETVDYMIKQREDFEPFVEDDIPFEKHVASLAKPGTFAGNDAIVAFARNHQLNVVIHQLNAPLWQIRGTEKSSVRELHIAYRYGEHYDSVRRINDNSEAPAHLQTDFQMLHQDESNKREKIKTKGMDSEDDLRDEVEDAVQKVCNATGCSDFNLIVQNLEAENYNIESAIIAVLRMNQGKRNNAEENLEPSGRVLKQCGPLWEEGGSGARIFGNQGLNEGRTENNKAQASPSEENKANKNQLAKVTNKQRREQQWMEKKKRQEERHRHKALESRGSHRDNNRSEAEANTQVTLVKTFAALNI
# UCHL1 block = inhibitors of human UCHL1 deubiquitinase; 47,000 compounds, 0.2% hits; AID 1645859; P09936; purified UCHL1, Ub-rhodamine cleavage fluorescence; inhibition, % at 20 µM
# Active calls of the source: *; . = no result given. Rule as the data show it: active = inhibition above about 30%; inactive = the rest.
SMILES,USP7 block,OTUD3 block,UCHL1 block
COc1ccc(-c2nc(-c3cn(-c4cccc(Cl)c4)nn3)no2)c(OC)c1,25,-3,10
O=C(NCc1ccc2c(c1)OCO2)c1cc2c(s1)CCC2,9,22,38*
CCOc1ccc2c(c1)c(=O)c(C(=O)c1ccc(C)cc1)cn2CC(=O)Nc1ccc(C)c(C)c1,59*,0,16
COc1ccc(NS(=O)(=O)c2cc(NC(=O)C3CC3)ccc2N2CCCCC2)cc1,13,-3,11
O=C1c2cccc(O)c2C(=O)c2c(O)cccc21,-83,-98,-26
O=c1[nH]c(C2CCN(S(=O)(=O)c3ccc(S(=O)(=O)N4CCOCC4)cc3)CC2)nc2c1nnn2Cc1cccc(F)c1,1,-6,-10
COc1ccc(OCc2nn3c(-c4ccccc4Cl)nnc3s2)cc1,4,14,0
CC1CC(=O)c2c(cc3c(-c4c(O)cc(O)c5c(O)c6c(cc45)OC(C)CC6=O)c(O)cc(O)c3c2O)O1 (configuration not stated),74*,78*,83*
Cc1cc(O)c(Oc2cc(C)cc(O)c2O)c(O)c1,-81,34*,0
CS(=O)(=O)n1nc(NCc2ccc(F)cc2)nc1NCc1ccc(F)cc1,-101,33*,2
Nc1ccc2oc(-c3cccc(-c4nc5cc(N)ccc5o4)n3)nc2c1,30,40*,23
CC(=O)c1cccc(NC(=O)C(C)OC(=O)c2cc3ccccc3[nH]2)c1 (configuration not stated),9,33*,1
O=C(Cn1c(=O)n(Cc2ccc(F)cc2)c(=O)c2ncccc21)NCc1ccc(F)cc1,-64,20,-3
C[C@@H]1OC2=C(C(=O)c3cccc(O)c3C2=O)[C@H](O)[C@@H]1O,-116,67*,32*
CC1OC(OCC2OC(Oc3c(-c4ccc(O)c(O)c4)oc4cc(O)cc(O)c4c3=O)C(O)C(O)C2O)C(O)C(O)C1O (configuration not stated),-1,-7,-1
CC(C)=CCC/C(C)=C/CC/C(C)=C/Cc1c(C)cc(O)cc1O,8,18,8
CC(=O)Nc1c(-c2ccc(C)cc2)c(C)nn1-c1ccc(C(=O)Nc2cccc(C#N)c2)cc1,5,-5,0
COc1cn(-c2ccc(F)cc2)nc1C(=O)Nc1ccc(F)c(F)c1,4,5,4
CC(Nc1ccc(Oc2ccccc2)cc1)C(=O)Nc1ccc2c(c1)OCO2 (configuration not stated),2,9,8
COc1cccc(CC(=O)N2CC[C@H]3[C@H]2CCN3c2ncccn2)c1,0,-1,0
CC(C)Cc1cc(-c2nnc3sc(-c4ccco4)nn23)n[nH]1,7,41*,10
COc1ccc(CN2CCCC23CCCN(C(=O)CCc2cccnc2)C3)cc1F (configuration not stated),1,44*,0
CC(C)c1noc(-c2ccn3c(CC(=O)Nc4ccccc4)nnc3c2)n1,8,1,2
CC(C)(C)c1cc(C(=O)NC2CCCC2)nc2ccnn12,-3,14,4
COCCNc1ncnc2c1oc1nc(CC(C)C)c3c(c12)CCC3,-3,2,4
SMILES,USP7 block,OTUD3 block,UCHL1 block
Cc1ccc(C)c(N(CC(=O)Nc2ccc3c(c2)OCCO3)S(=O)(=O)c2ccccc2)c1,10,18,7
CCOC(=O)c1cnc(Nc2ccc(F)c(Cl)c2)c2ccccc12,8,19,9
COc1ccc(NC(=O)c2ccc(-n3nnnc3SC)cc2)cc1Cl,4,87*,0
Cc1cc2c(cc1S(=O)(=O)N1CCCC(C)C1)OCC(=O)N2 (configuration not stated),0,-1,2
CC(C)CNc1nc2c(cc1C(=O)NCC1CC1)CCNCC2,-65,21,1
COc1ccc(S(=O)(=O)N2CCCCCC2)cc1C(=O)Nc1ccc2[nH]c(=O)[nH]c2c1,4,25,7
Oc1ccc2c3c1[C@@H](O)C1OC1[C@]31Oc3cccc4c3[C@](C=C[C@@H]4O)(O2)O1 (some centres not stated),-5,-7,0
CC(OC(=O)c1c2c(nc3ccccc13)CCCCC2)C(=O)Nc1ccc2ccccc2c1 (configuration not stated),10,43*,4
Cc1ccccc1C(CC(=O)Nc1ccc2c(c1)OCO2)n1cccc1 (configuration not stated),4,8,7
O=C(NCCc1ccc(F)cc1)c1cccc(N2C(=O)CCS2(=O)=O)c1,-1,9,2
Cc1ccc(NC(=O)Cc2nnc3c(-c4nc(C5CC5)no4)cccn23)cc1F,53*,7,31*
Cc1cc(NC(=O)Cn2c(=O)n(CCc3ccccc3)c(=O)c3ccccc32)n[nH]1,-3,5,-1
c1cc(-c2noc(-c3ccoc3)n2)cc(-c2ccn[nH]2)c1,-7,-16,-6
COc1cccc(NC(=O)Cn2c(=O)n(CCCC(=O)NCc3ccco3)c(=O)c3ccccc32)c1,-1,16,1
O=C(Cn1cc(C(=O)c2ccccc2)c(=O)c2cc3c(cc21)OCCO3)Nc1ccc2c(c1)OCO2,-1,-7,-3
CCOc1ccc2c(c1)c(=O)c(C(=O)c1ccccc1)cn2CC(=O)Nc1ccccc1,27,-5,4
O=C(NC1CCCCC1)c1cccc(S(=O)(=O)N2CC(c3ccccc3)CC2=O)c1 (configuration not stated),-26,23,6
O=C(/C=C/c1ccco1)c1cccc([N+](=O)[O-])c1,.,47*,19
Cc1cccc(NC(=O)CSc2ncnc3c2sc2nc(CC(C)C)c4c(c23)CCC4)c1,5,11,1
Cc1nn(-c2ccccc2)c2c1C1(C(=O)Nc3ccccc31)C(C#N)=C(N)O2 (configuration not stated),19,9,4
COc1cccc(N2CCN(C(=O)C3CCN(c4nc(NC(C)=O)ns4)CC3)CC2)c1,0,-14,-3
COc1cc(OC)c(NC(=O)c2cc(-c3ccccn3)n[nH]2)cc1Cl,22,5,6
Cc1cccc(NC(=O)c2cn(CC(=O)NC3CCCC3)c3nc(C)ccc3c2=O)c1,1,-1,-5
CN1CCN(C(=O)c2oc3ccccc3c2NC(=O)c2ccc(F)cc2)CC1,1,12,4
COc1ccc(NS(=O)(=O)c2cc(NC(=O)/C=C/c3ccco3)ccc2N2CCCC2)cc1,13,44*,18
SMILES,USP7 block,OTUD3 block,UCHL1 block
Cc1ccc(CNC(=O)CCCn2c(=O)c3sccc3n(CC(=O)Nc3cc(Cl)ccc3C)c2=O)cc1,19,40*,-1
c1cncc(-c2cnc3sc(NCc4ccc5c(c4)OCO5)nn23)c1,4,60*,3
CC[C@@H]1CCC[C@H](C)CC[C@@H](O[C@@H]2O[C@@H](C)[C@@H](O)[C@@H](N)[C@H]2O)[C@H](CC)CCCNC1=O,21,36*,18
Fc1ccc(CNc2nn3c(-c4cccnc4)cnc3s2)cc1,-16,-3,-1
COc1cc(O)c2c(O)c3c(cc2c1)C[C@@]1(O)CC(=O)C(C(N)=O)=C(O)[C@@]1(O)C3=O,65*,46*,70*
CCn1cc2c(n1)C(COC)CN(C(=O)c1cc(C)nn1CC)C2 (configuration not stated),2,11,0
O=C(COc1ccc(Cl)cc1)N1CCc2[nH]nc(-c3ccc(Cl)cc3)c2C1,-30,9,8
